Only some compounds are listed: those with a hit (about 6% of all), similar ones and a draw of the others.
D1 potentiator: human D1 dopamine receptor positive modulation; potentiation, % at 10 µM; 360,000 compounds, 0.036% hits; HEK293 TREx D1 cells, calcium flux, dopamine EC20 potentiation; in the data active = potentiation above about 30%
D3 antag: blocks the human D3 dopamine receptor | D3R cells, DiscoveRx beta-arrestin luminescence, antagonist mode; active compounds read low | max response, negative = inhibition, % | 360,000 compounds, 2.5% hits; in the data active = max response below about -50%
Target sequence (P35462 whole entry, looked up): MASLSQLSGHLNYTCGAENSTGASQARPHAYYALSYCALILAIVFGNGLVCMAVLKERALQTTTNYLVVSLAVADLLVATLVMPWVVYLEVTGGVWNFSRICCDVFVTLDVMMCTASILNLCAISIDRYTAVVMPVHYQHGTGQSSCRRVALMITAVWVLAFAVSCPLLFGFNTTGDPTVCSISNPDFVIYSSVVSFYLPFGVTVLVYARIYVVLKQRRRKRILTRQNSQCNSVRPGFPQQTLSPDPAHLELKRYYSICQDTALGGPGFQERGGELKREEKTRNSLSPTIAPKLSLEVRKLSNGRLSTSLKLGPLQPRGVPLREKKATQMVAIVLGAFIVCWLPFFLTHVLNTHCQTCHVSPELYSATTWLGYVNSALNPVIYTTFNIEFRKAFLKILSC
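Cells plated overnight at 1500 cells/well, then exposed to library compounds with dopamine controls for 90 minutes at 37 degrees C. DiscoveRx reagent added for 30–60 minutes at room temperature; luminescence read, quantitative HTS format.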
D3 ag: D3 dopamine receptor (human) agonism | P35462 | D3R DiscoveRx beta-arrestin cells, luminescence, 90 min | max activation, % | 410,000 compounds, 0.58% hits | AID 652048; in the data active = max activation above about 30%
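Agonist mode: compounds and dopamine controls were applied to plated cells for 90 min at 37 degrees C after an overnight attachment at 1500 cells/well. Luminescent read-out followed 30 - 60 minutes at room temperature with DiscoveRx detection reagent.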
D1 antag: human D1 dopamine receptor antagonism; activity change, negative = inhibition, % at 10 µM; 360,000 compounds, 3.2% hits; P21728; HEK293 TREx D1 cells, calcium flux, dopamine EC80; active compounds read low; in the data active = activity change below about -30%
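Tetracycline-induced HEK293 Trex D1 cells, force-coupled to calcium, dye-loaded; compounds added and read 180 s, then EC80 dopamine added and calcium flux tracked kinetically another 180 s.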
D1 ag: agonists of human D1 dopamine receptor; AID 504660; 360,000 compounds, 1% hits; activation, % at 2 µM; HEK293 T-REx D1 cells, calcium flux, agonist mode; P21728; in the data active = activation above about 30%
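Agonism was scored from calcium flux recorded over 180 s (1 read/s) after pintool compound addition, following a 10-cycle baseline. Cells were inducible force-coupled HEK293 TREx D1, plated overnight at 30 C and loaded with no-wash calcium dye.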
Large screens that a line does not name were inactive; ! = not confirmed by another sample.

C/C(=N\NC(=O)c1nnn(-c2nonc2N)c1-c1ccc2c(c1)OCO2)c1cccs1	D1 ag 182.9
CC(C)C[C@H]1CNC(=S)N1CC1CCN(CCCC2CCCC2)CC1	D3 antag -63 (no result: D1 potentiator, D1 antag, D1 ag)
CCOc1ccc(S(=O)(=O)NCC(c2ccco2)S(=O)(=O)c2ccc(F)cc2)cc1 (centres undefined)	none (no result: D3 antag, D1 antag)
CC1=NN(c2ccccc2)C(=O)/C1=C\C=C1/N(C)c2ccccc2C1(C)C	D1 ag 68
COCCN(CCOC)C(=O)c1cc2c(=O)n3ccccc3nc2n1C	none (no result: D3 antag)
Cc1ccc2cc(CN(Cc3ccc(F)cc3)Cc3nnnn3C3CCCC3)c(=O)[nH]c2c1	none
O=C(CCC(=O)N1CC2CCCN2c2ccccc21)NCc1cccc(Cl)c1 (centres undefined)	none (no result: D3 antag)
CCc1ccccc1NC(=O)c1ccc2c(c1)N(Cc1cc(C)ccc1C)C(=O)c1ccccc1S2(=O)=O	none (no result: D3 antag)
COc1ccc(C)cc1S(=O)(=O)Nc1cccc(-c2ccc(N3CCCC3)nn2)c1	none (no result: D3 antag)
CCC(=O)Nc1ccc2c(c1)nc(CCN1CCN(c3ccccc3)CC1)n2C	D3 antag -62
Cc1ccc(C)c(NC(=O)C(Cc2ccccc2)n2cccc2)c1 (centres undefined)	none (no result: D3 antag)
O=C(NNc1c2ccccc2nc2ccccc12)c1cccc(O)c1	none
CCOc1ccc(NC(=O)c2ccc3nc(C(C)C)oc3c2)cc1	none (no result: D3 antag)
CC(C)NC(=O)Cn1nc(C(F)(F)F)c2c1CCC2	none
O=S(=O)(Nc1ccc2c(c1)nc1n2CCN(Cc2ccccc2)C1)c1ccccc1	D3 antag inconclusive
CCOc1ccc(C(=O)Nc2ccc3oc(-c4ccc(C)cc4C)nc3c2)cc1Br	none (no result: D3 antag)
O=C(Nc1ccc2c(c1)CCCN2C(=O)c1cccs1)c1ccccc1Cl	none (no result: D3 antag)
NCC(c1ccc(Cl)cc1Cl)c1c[nH]c2ccccc12 (centres undefined)	D1 ag 41
C=C(C)Cn1c(SCC(=O)c2ccc(OC)cc2)nc2sc3c(c2c1=O)CCCC3	none (no result: D3 antag)
O=C(CNC(c1ccccc1)c1ccccc1)Nc1c(F)cccc1F	D1 antag -38
Cc1cc(C)c2nc(N3CCCC(C(=O)NCc4cccc(Cl)c4)C3)sc2c1 (centres undefined)	none (no result: D3 antag)
CC(C)C[C@H]1CNC(=S)N1CC1CCN(CCCCc2ccccc2)CC1	D3 antag -91 (no result: D1 potentiator, D1 antag, D1 ag)
Cc1cccc(C2CC(c3ccc(Br)cc3)Nc3nc(N)nn32)c1 (centres undefined)	none
COc1ccc(-n2c(=O)c3c4c(sc3n(C)c2=O)CN(C(C)=O)CC4)cc1	none (no result: D3 antag)
O=C(CCCc1ccccc1)Nc1ccnn1C1CCN(Cc2ccc(CO)o2)CC1	D1 antag -34
O=C(/C=C/c1ccccc1)c1ccc(NC2=NCCCS2)cc1	none
COc1cc(SC)ccc1C(=O)OCC(=O)NC1CCCCC1	D1 antag -32
Clc1cccc(CNc2nnnn2-c2ccccc2)c1	D3 antag -52, D1 antag -46, D1 ag 37
CCCCCn1c(CCNC(=O)c2cccc(C)c2)nc2ccccc21	none (no result: D3 antag)
Cc1nn(-c2ccccc2)c2sc(C(=O)Nc3ccc(Cl)cc3Cl)cc12	D1 antag -82.8 (no result: D3 antag)
N#CC1CC(c2ccc([N+](=O)[O-])cc2)=NN1c1ccc([N+](=O)[O-])cc1 (centres undefined)	D1 ag 34
Cc1ccc(CNCc2cc(Cl)ccc2O)cc1	D3 antag inconclusive, D1 ag 60
CC(=NNC1=NCCN1)c1cn(C2=NCCN2)nc1C	D3 antag -50 (no result: D1 potentiator, D1 antag, D1 ag)
O=C1CC(Sc2nnnn2-c2ccccc2)C(=O)N1c1cccc(Cl)c1 (centres undefined)	none
COCCn1c(SCC(=O)c2ccc(F)cc2)nnc1C(C)C	none
COc1cc(OC)c(NC(=O)c2c(C)nn(-c3ccc(C)cc3)c2-n2cccc2)cc1Cl	none (no result: D3 antag)
CCOC(=O)C1=C(C)NC(C)=C(C(=O)OCC)C1C(=O)OCC(=O)N(C)C	D1 antag -60
Cc1ccc(S(=O)(=O)N(CC(=O)NCCC2=CCCCC2)Cc2ccccc2F)cc1	D3 antag -74
Cc1ccc(-n2c(C)cc3c2CC(C)(C)CC3=O)cc1C	D3 antag -88
COc1ccc(NC(=O)CSc2nc3nc(C)c(Cc4ccccc4)c(C)n3n2)cc1OC	none (no result: D3 antag)
COc1cccc(=O)c2c(C)n(CC(=O)c3ccccc3)c(C)c12	D1 antag -33
CC(=O)Nc1cnc(NC(=O)c2cccc(F)c2)cc1C	D1 antag -36.0
CC(=O)Nc1ccc(NC(=O)c2ncoc2-c2ccco2)cc1	none (no result: D3 antag)
O=C(CCC1N=C2c3ccccc3N=C(SCC(=O)Nc3ccc(F)cc3)N2C1=O)NCc1ccco1 (centres undefined)	none (no result: D3 antag)
Cc1ccc(C)c(S(=O)(=O)NC(C)C(=O)Nc2ccc(-c3nc4ccccc4s3)cc2)c1 (centres undefined)	D3 ag 51.2
CCOc1ccc(-n2c(C)nc3cc(C(=O)NCCCN4CCOCC4)ccc32)cc1	D1 antag -52
C=C[C@]1(C)C[C@@H](OC(=O)CSCCN(CC)CC)[C@]2(C)[C@H](C)CC[C@]3(CCC(=O)[C@H]32)[C@@H](C)[C@@H]1O	none (no result: D1 potentiator, D3 antag, D1 antag, D1 ag)
O=C(Cc1ccccc1)Nc1cccc(N2CCCC2)c1	D1 antag -35
COC(=O)c1ccc(Cn2nnc3sc4c(c3c2=O)CCCC4)cc1	none (no result: D3 antag)
COC(=O)c1ccc(C)c(NC(=O)c2ccc(CN3CCc4ccccc4C3)cc2)c1	D3 antag -92.2
Cc1ccc2c(c1)c1c3n2CCN(C(=O)c2cccc(C(F)(F)F)c2)C3CCC1 (centres undefined)	none (no result: D3 antag)
CCOC(=O)C1=C(CSc2nc3ccccc3s2)NC(=O)NC1c1cc(C)ccc1C (centres undefined)	D3 ag 31
COc1ccc(CN2CCN(C(=O)c3cccnc3)CC2)cc1Br	D3 antag inconclusive, D1 antag -34
C/C(=N\NC(=O)c1c(Cl)c(C)nn1C)c1cccc(NC(=O)COc2ccccc2)c1	none
Cc1cc(NC(=O)CSc2nc3cc4c(cc3c(=O)n2CCc2ccccc2)OCO4)no1	D3 antag -53
COc1ccc(-n2nc(C(=O)Nc3cc(C)ccn3)c3c4ccccc4n(C)c3c2=O)cc1Cl	none (no result: D3 antag)
O=C1NC[C@@H](CCCCN2C[C@H](Cc3ccc(O)cc3)N(CC3CCCCC3)C(=O)C2=O)N(Cc2ccccc2)C1=O	D3 antag -75.0 (no result: D1 potentiator, D1 antag, D1 ag)
COc1cc(Cl)ccc1OCc1cc(C(=O)N2C[C@H]3CC[C@H]2C3)no1	none
